In the library only some 10% were active in any assay of this set; here they are far more common.
GLS inhibitor – inhibitors of human glutaminase (GLS). GLS enzymatic activity, qHTS titration. Potency, µM (highest dose often 45.5 µM), usual class: inhibitors. 410,000 tested, 0.21% active
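Assay buffer: 45 mM KH2PO4 pH 8.2, 0.02% Tween-20. hKGA acts on L-glutamine (1 mM solution added); product glutamate is reported by an oxidase/peroxidase Amplex Red coupling, with fluorescence taken at baseline and 30 min.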
HP1b chromo inh – HP1-beta chromodomain-methylated histone interaction inhibition | Potency, µM (top dose mostly 114 µM), usual class: inhibitors | AlphaScreen HP1-beta / biotin-H3K9me3 peptide binding | 390,000 tested, 0.56% active | P83916; also: nearly all actives have a fitted effect of over 70% in size
Target sequence (P83916 whole entry, looked up): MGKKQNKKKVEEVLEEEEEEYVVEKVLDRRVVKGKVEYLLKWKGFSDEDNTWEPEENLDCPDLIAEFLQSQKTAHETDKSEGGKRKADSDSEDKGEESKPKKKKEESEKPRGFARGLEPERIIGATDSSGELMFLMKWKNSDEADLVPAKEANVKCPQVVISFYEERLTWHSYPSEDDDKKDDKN
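HP1-beta protein (50 nM final) preincubated 30 min at room temperature with biotinylated H3(1-18)K9me3 peptide (50 nM) in PBS pH 7.4, 0.01% Tween-20, then compound added for 30 min. AlphaScreen streptavidin donor/nickel chelate acceptor beads (10 ug/mL final), 30 min dark, luminescence read.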
L3MBTL1 block – L3MBTL1 (human) inhibition; Q9Y468; AlphaScreen L3MBTL1–H3K9me1 peptide binding; Potency, µM (highest dose often 57.1 µM), most hits filed as inhibitors; 230,000 tested, 0.66% active; also: nearly all actives have a fitted effect of over 60% in size
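Read-out is AlphaScreen signal from streptavidin donor and nickel chelate acceptor beads (10 ug/mL final each) bridging L3MBTL1 (50 nM) and biotinylated K9-monomethylated H3(1-15) peptide (75 nM), after 30 min compound exposure at room temperature.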
G9a inh – inhibitors of human histone lysine methyltransferase G9a; G9a H3K9 monomethylation, AlphaScreen, 2 h; Potency, µM (doses to about 102 µM), actives largely listed as inhibitors; 350,000 tested, 8.8% active; AID 504332; also: nearly all actives have a fitted effect of over 75% in size
Target sequence (Q96KQ7 913-1193 limits assumed): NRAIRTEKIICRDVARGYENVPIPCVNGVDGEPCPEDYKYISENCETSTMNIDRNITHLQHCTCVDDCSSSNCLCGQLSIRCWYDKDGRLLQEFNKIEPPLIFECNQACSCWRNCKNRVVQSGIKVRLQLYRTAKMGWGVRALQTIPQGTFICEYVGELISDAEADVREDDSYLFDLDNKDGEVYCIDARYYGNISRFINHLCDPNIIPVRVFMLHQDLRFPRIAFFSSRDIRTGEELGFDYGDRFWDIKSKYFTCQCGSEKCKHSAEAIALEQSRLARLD
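Readings reflect AlphaScreen signal from monomethyl-H3K9 antibody detection. HMT at 20 nM; substrate b-H3K9 500 nM; cofactor SAM 20 uM; 2 h RT reaction; compounds tested as titrations in qHTS with 15 min preincubation.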
BAZ2B inh – BAZ2B (human) inhibition | 360,000 tested, 4.4% active | AID 504333 | Potency, µM (series often up to 114 µM), usual class: inhibitors | AlphaScreen BAZ2B-H3K14Ac peptide displacement; also: nearly all actives have a fitted effect of over 60% in size
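Compounds, titrated to a top concentration of 110 uM, were incubated 30 min at room temperature with preformed BAZ2B/acetyl-K14 H3 peptide complex (50 nM each). Proximity signal was measured by AlphaScreen after 20 min with beads.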
JMJD2A Tudor – JMJD2A Tudor domain (human) inhibition; O75164; AlphaScreen JMJD2A-Tudor / H3K4me3 peptide binding; Potency, µM (series often up to 114 µM), actives largely listed as inhibitors; AID 504339; 390,000 tested, 4.4% active; also: nearly all actives have a fitted effect of over 50% in size
A number is an active result; - = inactive; ? = inconclusive; . = no result shown; [ ] = remark or other dose. Calls follow the shape of the dose curve; as a rule, active = well fitted curve in the direction sought with a large enough effect; inconclusive = small, poorly fitted or top-dose-only effect, or another doubt; inactive = no such curve, though single readings can be large; an effect the other way counts as inactive or inconclusive.

SMILES | GLS inhibitor | HP1b chromo inh | L3MBTL1 block | G9a inh | BAZ2B inh | JMJD2A Tudor
CN1CCc2c1nc1ccccc1c2N (tested in a mixture with another compound) | - | - | . | 79µM | - | -
COCCCN1C(=O)C(=O)/C(=C(/O)c2ccc(S(=O)(=O)N3CCOCC3)cc2)C1c1ccc(OC)cc1 (stereo not given) | - | - | . | 40µM | - | -
O=C(NCc1ccc(Cl)cc1)C(=O)NCC(c1cccnc1)N1CCN(c2ccccc2)CC1 (stereo not given) | - | - | . | - | - | -
CC(C)OC(=O)CC1C(=O)NCCN1C(=S)NC(=O)c1cccs1 (stereo not given) | - | - | - | 45µM | - | -
CC1CCN(S(=O)(=O)c2ccc(C(=O)Nc3nnc(-c4ccncc4)o3)cc2)CC1 | - | - | . | - | . | -
O=C(NCc1ccccc1Br)C1CCCN(C(=O)N2CCOc3ccccc32)C1 (stereo not given) | - | - | . | - | - | -
Cc1ccn2c(c1)nc(=O)c1cc(S(=O)(=O)N3CCCCC3)ccc12 | ? | - | . | - | - | -
CCN(CC)C(=O)Cn1ncc2c([nH]c3ccc(C)cc32)c1=O | - | - | . | - | - | -
COc1ccc(N2CCN(c3oc(Cc4cccc5ccccc45)nc3C#N)CC2)cc1 | - | ? | ? | -[0.0925 µM] | 4µM | ?
Cc1ccc(Oc2nc3c(c(=O)n(Cc4ccccc4)c(=O)n3C)n2C)cc1C | - | - | . | ? | ? | -
COc1ccc(-c2cc3ccc(O)c(CN4CCCC4)c3oc2=O)cc1OC | - | - | . | - | - | -
Cc1ccccc1Cn1cc(NC(=O)c2cc(C3CC3)on2)cn1 | - | - | - | 40µM | ? | -
Cc1cccc(C)c1OCc1cc(=O)n2c(-c3ccccc3)csc2n1 | - | - | . | - | - | -
O=C(c1cc(-c2ccccc2)nn1CC1CC(c2cccnc2)=NO1)N1CCOCC1 (stereo not given) | - | - | . | . | . | ?
CCN(CCO)C1CC(=O)N(c2ccccc2C)C1=O (stereo not given) | - | - | - | 4µM | - | 40µM
CCOC(=O)Cc1csc(NC(=O)COc2ccc(N(C)S(=O)(=O)c3ccc(C)cc3)cc2)n1 | - | - | . | - | - | -
CN(C)c1ccc(C(CNS(=O)(=O)c2ccc(F)cc2)c2c[nH]c3ccccc23)cc1 (stereo not given) | - | ? | ? | 10µM | 17.8µM | 25.1µM
S=c1[nH]nc(COc2ccccc2)n1/N=C/c1ccccc1Br | - | - | . | 8.9µM | - | -
COc1ccccc1N1CCN(/N=C/c2cc([N+](=O)[O-])ccc2Cl)CC1 | - | - | - | ? | 7.9µM | ?
CCn1c(SCC(=O)Nc2ccc3c(c2)OCO3)nc2c1c(=O)n(C)c(=O)n2C | - | - | . | -[2.33 µM] | - | -
COc1cnc(-c2ccccn2)nc1Oc1cccc(Cl)c1 | - | - | - | -[12.7 µM] | 45µM | -
Cc1ccc(CNCC(=O)Nc2ccc(N3CCOCC3)cc2)cc1 | - | 40µM | - | . | 35µM | 1.4µM
CC(=O)Nc1ccc(S(=O)(=O)Nc2ccc3c(c2)OCO3)cc1 | - | - | . | - | - | -
O=C(NCc1cccc(F)c1)c1ccccc1NC(=O)c1nsc2ccccc12 | - | - | . | - | - | -
CC(=O)Nc1ccc(S(=O)(=O)N2CCC(n3c(C)nc4cccnc43)CC2)cc1 | - | - | . | - | - | -
SMILES | GLS inhibitor | HP1b chromo inh | L3MBTL1 block | G9a inh | BAZ2B inh | JMJD2A Tudor
C=CCNc1oc(-c2ccco2)nc1S(=O)(=O)c1ccccc1 | - | - | . | 25µM | - | -
COc1ccc(NC2CCCN(C(=O)c3csc(C(C)C)n3)C2)cc1 (stereo not given) | - | - | . | - | - | -
CSc1[nH]c(=O)c(C(=O)O)cc1C#N | - | - | . | -[12.7 µM] | 50.1µM | -
Cc1ccc2c(CN3CCCCC3)cc(=O)oc2c1C | - | - | . | - | - | -
Cc1cc(F)ccc1NCC(=O)Nc1ccccc1Br | - | - | - | 50.1µM | - | -
CC1CCCCN1C(=O)COc1ccccc1F (stereo not given) | - | - | - | - | - | 56µM
O=C(Nc1cccc(F)c1)N1CC[C@@]2(CCCNC2)C1 | . | . | . | -[12.7 µM] | . | .
COc1ccc(C)cc1NC(=O)COCc1cc(-c2ccc(F)cc2)on1 | - | - | . | - | - | -
C[C@@H]1O[C@@H](OC[C@H]2O[C@@H](Oc3c(-c4ccc(O)c(O)c4)oc4cc(O)cc(O)c4c3=O)[C@H](O)[C@@H](O)[C@@H]2O)[C@H](O)[C@H](O)[C@H]1O | - | - | . | ? | - | -
COc1ccccc1N1CCN(C/C=C/c2ccc(N(C)C)cc2)CC1 | . | . | ? | ? | 40µM | .
O=c1ccc2cc(S(=O)(=O)N3CCOCC3)ccc2o1 | - | - | - | - | - | -
CC(C)Sc1nc(-c2ccccc2)cc(=O)[nH]1 | - | - | - | 35µM | - | -
Cc1c(C)n(CC(O)CN2CCN(C)CC2)c2ccccc12 (stereo not given) | - | - | . | ? | - | -
COc1ccccc1OCc1nc(C#N)c(NCCCn2ccnc2)o1 | - | - | - | ? | ? | -
CCc1ccc(C2NC(C(=O)O)CS2)cc1 (stereo not given) | . | . | . | 3.5µM | ? | .
CCCc1cc(C(=O)Nc2sc3c(c2C(=O)OCC)CCCC3)no1 | - | - | ? | - | - | -
COCCCN(C(=S)NC(=O)c1ccc(Br)cc1)c1c(N)n(Cc2ccccc2)c(=O)[nH]c1=O | - | - | - | 50.1µM | - | -
CCc1ccc(NC(=O)C(=O)NCC(c2cccnc2)N2CCN(C)CC2)cc1 (stereo not given) | - | - | . | 16µM | 45µM | 56µM
CCN(CC)c1ccc(NC(=O)c2ccc3c(c2)c(C)c(C)n3C)cc1 | - | 35µM | . | 3.2µM | 11µM | 18µM
CCN(CCCNC(=O)c1nn(-c2ccc(OC)c(Cl)c2)c(=O)c2c1c1ccccc1n2C)c1ccccc1 | - | - | . | - | . | -
CC(=O)Nc1c(C(=O)Nc2ccccc2F)oc2ccccc12 | - | - | . | - | - | -
CCOc1ccc(NC(=O)CSc2nnc(Cc3cccn3C)n2-c2ccc(OC)cc2)cc1 | - | ? | - | -[12.7 µM] | ? | ?
Cc1cc(C)c2c(N)c(C(=O)NC3CCCC3)sc2n1 | - | - | - | 35.5µM | - | -
Cc1ccc(N2CC(C(=O)Nc3nnc(SCCC4OCCO4)s3)CC2=O)cc1C (stereo not given) | - | - | . | -[12.7 µM] | - | -
Cc1ccc(C(=O)N2c3nc(-c4ccco4)nn3C3(CCCCC3)[C@@H]3CCCC[C@@H]32)cc1 | - | - | . | ? | ? | -
c1cncc(-c2nc(NCc3ccco3)c3ccccc3n2)c1 | - | - | - | ? | ? | -
O=C(COC(=O)CCc1ccccc1)NC1CCS(=O)(=O)C1 (stereo not given) | - | - | - | 50µM | - | -
O=c1[nH]c2ccc(Cl)cc2c(-c2ccccc2)c1CN1CCOCC1 | - | - | - | 35µM | - | ?
